Experiment [1] can be described thus: binders of probe aFSTL3 on microarray, primary screen, stem cell growth factor project, biochemical, small-molecule microarray, fluorescence 635/667 (AID 1064).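 Further: measures binding of the biotinylated anti-FSTL3 antibody to printed compounds.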 To be noted: higher = more signal.
Experiment [2] is described as follows: binders from COS7 lysate, DM2A8 probe, primary screen, torsin A project, cell lysate, small-molecule microarray, fluorescence 635/667 (AID 1065). The settings on record: higher = more signal, COS7 lysate expressing mutant human TOR1A.
Experiment [3] is described as follows: binders of probe aFGF2 on microarray, primary screen, stem cell growth factor project, biochemical, small-molecule microarray, fluorescence 635/667 (AID 1067).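 Further: measures binding of biotinylated aFGF2 protein to printed compounds on slides; z-score merges feature fluorescence and signal-to-noise across triplicate slides.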 To be noted: higher = more signal.
The nature of experiment [4]: binders of probe aFGF10 on microarray, primary screen, stem cell growth factor project, biochemical, small-molecule microarray, fluorescence 635/667 (AID 1071).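 Further: score merges 667 nm spot intensity and signal to noise from triplicate slides.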 The settings on record: higher = more signal.
Experiment [5] concerns the target Neurogenic locus notch homolog protein 2 (Homo sapiens) (UniProt Q04721). Briefly: Notch2 binders on small-molecule microarrays, primary screen, biochemical, small-molecule microarray, 635 nm fluorescence, stem cell growth factors (AID 1073). To be noted: Notch2 binding, higher = more signal.
Experiment [6] has as its target Pro-neuregulin-1, membrane-bound isoform (Homo sapiens) (UniProt Q02297). Briefly: NRG1 binders on small-molecule microarrays, primary screen, psychiatric disease protein project, biochemical, small-molecule microarray, fluorescence 635/667 (AID 1075).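 Further: score combines 667 nm spot fluorescence with signal to noise.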 The settings on record: NRG1 binding, 635 nm fluorescence, higher = more signal.
For experiment [7], the system named is Neuregulin-1 EGF-like domain. Briefly: binders of neuregulin-1 EGF-like domain, primary screen, biochemical, small-molecule microarray, 635 nm fluorescence (AID 1081).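 Further: binding of the protein to compounds printed on small-molecule microarray slides.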 To be noted: small-molecule microarray binding, higher = more signal.
Experiment [8] can be described thus: FRG1 promoter luciferase signal modulators, primary screen, FRG1 inhibition for FSHD, cell-based, C2C12 myotubes, firefly/Renilla luciferase, luminescence (AID 1084). To be noted: higher = more signal, called active from +8 up or from −8 down.
Experiment [9] in a line: binders of probe aFST on microarray, primary screen, stem cell growth factor project, biochemical, small-molecule microarray, fluorescence 635/667 (AID 1086).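 Further: score merges 667 nm fluorescence with signal-to-noise of each printed compound spot.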 The settings on record: higher = more signal.
A short description of experiment [10]: binders of probe aHhip on microarray, primary screen, stem cell growth factor project, biochemical, small-molecule microarray, fluorescence 635/667 (AID 1087).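 Further: score merges spot fluorescence at 667nm with spot signal to noise ratio.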 The settings on record: higher = more signal.

Structures are written as SMILES. Calls of active or inactive are those of the source.

Sequence of Neurogenic locus notch homolog protein 2 (Homo sapiens) (Q04721 whole entry, looked up, canonical isoform): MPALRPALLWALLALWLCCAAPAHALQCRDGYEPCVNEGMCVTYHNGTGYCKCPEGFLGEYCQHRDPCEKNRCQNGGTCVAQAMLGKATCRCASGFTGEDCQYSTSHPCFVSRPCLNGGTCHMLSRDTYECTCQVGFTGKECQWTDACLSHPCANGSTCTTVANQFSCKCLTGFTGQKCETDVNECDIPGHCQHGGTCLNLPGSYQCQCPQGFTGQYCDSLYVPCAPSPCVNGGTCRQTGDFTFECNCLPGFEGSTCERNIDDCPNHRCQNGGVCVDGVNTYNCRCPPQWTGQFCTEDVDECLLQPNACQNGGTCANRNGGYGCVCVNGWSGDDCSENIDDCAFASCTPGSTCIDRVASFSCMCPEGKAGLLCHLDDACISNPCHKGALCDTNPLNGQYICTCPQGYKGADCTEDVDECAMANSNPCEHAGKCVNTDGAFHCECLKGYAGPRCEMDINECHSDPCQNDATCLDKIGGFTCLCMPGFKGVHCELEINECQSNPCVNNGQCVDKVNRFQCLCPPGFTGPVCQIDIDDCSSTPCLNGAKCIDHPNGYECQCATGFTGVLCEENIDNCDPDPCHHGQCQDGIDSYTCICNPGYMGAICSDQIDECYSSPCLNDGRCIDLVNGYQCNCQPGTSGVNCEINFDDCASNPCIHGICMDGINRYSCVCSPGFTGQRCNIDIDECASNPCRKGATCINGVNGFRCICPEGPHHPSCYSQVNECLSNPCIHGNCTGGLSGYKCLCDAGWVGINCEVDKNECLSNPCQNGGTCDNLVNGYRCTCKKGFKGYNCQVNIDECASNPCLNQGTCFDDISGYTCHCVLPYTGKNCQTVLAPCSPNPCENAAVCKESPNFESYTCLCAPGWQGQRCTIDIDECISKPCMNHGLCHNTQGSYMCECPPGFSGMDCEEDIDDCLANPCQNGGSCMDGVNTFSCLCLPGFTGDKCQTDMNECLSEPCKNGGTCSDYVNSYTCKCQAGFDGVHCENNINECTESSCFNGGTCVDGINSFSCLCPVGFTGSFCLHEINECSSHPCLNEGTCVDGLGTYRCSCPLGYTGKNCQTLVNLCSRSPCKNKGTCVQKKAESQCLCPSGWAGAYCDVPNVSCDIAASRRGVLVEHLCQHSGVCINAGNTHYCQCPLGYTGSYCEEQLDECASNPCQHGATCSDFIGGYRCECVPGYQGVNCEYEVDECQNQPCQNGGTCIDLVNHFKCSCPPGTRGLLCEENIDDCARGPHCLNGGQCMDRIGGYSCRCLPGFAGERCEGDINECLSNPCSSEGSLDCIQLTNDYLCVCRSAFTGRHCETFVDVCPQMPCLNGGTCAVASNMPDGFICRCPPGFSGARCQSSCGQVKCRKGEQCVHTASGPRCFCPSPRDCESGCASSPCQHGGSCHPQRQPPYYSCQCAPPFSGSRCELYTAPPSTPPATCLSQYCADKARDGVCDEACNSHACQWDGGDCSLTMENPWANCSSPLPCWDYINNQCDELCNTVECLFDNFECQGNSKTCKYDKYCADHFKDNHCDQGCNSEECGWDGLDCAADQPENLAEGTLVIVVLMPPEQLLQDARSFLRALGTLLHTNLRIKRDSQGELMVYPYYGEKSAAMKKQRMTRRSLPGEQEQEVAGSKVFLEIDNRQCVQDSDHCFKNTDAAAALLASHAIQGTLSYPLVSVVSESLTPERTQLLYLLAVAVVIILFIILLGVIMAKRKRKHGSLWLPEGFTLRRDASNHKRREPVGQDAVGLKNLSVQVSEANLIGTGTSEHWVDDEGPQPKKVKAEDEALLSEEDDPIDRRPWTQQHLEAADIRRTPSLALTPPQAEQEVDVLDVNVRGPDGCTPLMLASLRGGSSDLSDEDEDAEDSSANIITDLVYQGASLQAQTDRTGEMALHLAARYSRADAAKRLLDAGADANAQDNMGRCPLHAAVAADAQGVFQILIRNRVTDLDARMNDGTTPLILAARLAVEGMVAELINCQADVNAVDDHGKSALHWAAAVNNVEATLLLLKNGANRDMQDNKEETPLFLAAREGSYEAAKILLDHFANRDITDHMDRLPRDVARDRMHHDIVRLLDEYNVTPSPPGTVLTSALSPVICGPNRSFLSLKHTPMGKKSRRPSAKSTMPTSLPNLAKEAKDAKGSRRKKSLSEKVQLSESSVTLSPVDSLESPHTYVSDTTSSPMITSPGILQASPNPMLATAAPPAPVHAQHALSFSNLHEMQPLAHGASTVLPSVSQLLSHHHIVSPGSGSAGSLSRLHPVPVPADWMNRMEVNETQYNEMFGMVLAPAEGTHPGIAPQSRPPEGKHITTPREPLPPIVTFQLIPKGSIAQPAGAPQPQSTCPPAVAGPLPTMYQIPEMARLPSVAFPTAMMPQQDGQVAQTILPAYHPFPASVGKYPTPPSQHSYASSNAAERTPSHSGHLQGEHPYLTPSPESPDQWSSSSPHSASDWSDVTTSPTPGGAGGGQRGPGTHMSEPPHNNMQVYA
Sequence of Pro-neuregulin-1, membrane-bound isoform (Homo sapiens) (Q02297 whole entry, looked up, the tested form may be a part, canonical isoform): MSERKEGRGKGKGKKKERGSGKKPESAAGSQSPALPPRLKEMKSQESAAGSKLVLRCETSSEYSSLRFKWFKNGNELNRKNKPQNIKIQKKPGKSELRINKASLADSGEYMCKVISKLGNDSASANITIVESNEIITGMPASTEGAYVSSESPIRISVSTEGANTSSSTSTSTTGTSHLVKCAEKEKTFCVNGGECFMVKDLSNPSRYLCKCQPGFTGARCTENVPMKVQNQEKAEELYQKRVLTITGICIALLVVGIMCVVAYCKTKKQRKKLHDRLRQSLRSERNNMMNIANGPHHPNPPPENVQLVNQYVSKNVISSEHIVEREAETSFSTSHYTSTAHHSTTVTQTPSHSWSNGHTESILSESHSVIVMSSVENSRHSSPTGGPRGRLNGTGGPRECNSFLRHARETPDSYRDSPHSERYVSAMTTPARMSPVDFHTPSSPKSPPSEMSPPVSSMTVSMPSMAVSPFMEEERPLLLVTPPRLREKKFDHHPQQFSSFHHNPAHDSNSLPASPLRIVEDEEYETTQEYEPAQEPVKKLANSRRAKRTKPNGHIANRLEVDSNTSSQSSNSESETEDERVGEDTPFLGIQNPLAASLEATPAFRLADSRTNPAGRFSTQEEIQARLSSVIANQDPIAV

Regarding `COCCCNC(=O)[C@@]1(Cc2ccccc2CN=[N+]=[N-])N=C(c2ccc(OCCCO)cc2)O[C@H]1c1ccccc1`, the composite z-score in experiment [1] was -0.102; in [2] it was 2.1; in [3], 0.0693; in experiment [4] it was 0.891; in experiment [5] it was 0.932; in experiment [6], 1.72. In addition, the composite z-score in experiment [7] stood at 1.2; in experiment [9], 1.82; in experiment [10], 0.28. Also, the z-score in experiment [8] was -2.01 (inactive).

Consider `CC(C)(C)OC(=O)CC[C@]1(C(=O)NCc2ccccc2)N=C(c2ccc(OCCCO)cc2)O[C@H]1c1ccccc1CN=[N+]=[N-]`, for which the composite z-score in experiment [1] is -0.0386; in experiment [2], 0.357; in experiment [3] it was 0.119; in experiment [4], 0.618; in experiment [5] it was 1.55; in experiment [6], 1.22. Also, the composite z-score is 1.31 in experiment [7], 1.48 in experiment [9] and -0.0296 in [10]. Besides, the z-score in experiment [8] is -2.07 (inactive).

Consider `COCCCNC(=O)[C@@]1(Sc2ccc(C)cc2)CC(=O)N(C2CCCCC2)[C@@H]1c1ccc(CO)cc1`, for which the composite z-score was 0.863 in experiment [1]; -0.596 in experiment [2]; 0.0019 in experiment [3]; 0.0381 in experiment [4]; -0.957 in experiment [5]; -0.113 in experiment [6]. The composite z-score is -0.119 in experiment [7], -0.37 in experiment [9] and -0.191 in experiment [10]. Also, the z-score in [8] is -0.721 (inactive).

Turning to `O[C@@H](Cc1ccccc1)[C@@H](/C=C/C1CC1)N(CC#Cc1ccccc1)Cc1cccc(Cl)c1`, the composite z-score was 1.39 in [1]; -0.393 in [2]; -0.129 in [3]; -1.06 in experiment [4]; -1.32 in [5]; -0.34 in experiment [6]. In addition, the results for the composite z-score in [7], in experiment [9] and in experiment [10] were -0.162, -0.959 and -0.227, respectively. Also, the z-score in experiment [8] was -0.976 (inactive).

As for `C=CCC(OC(C)=O)[C@@H]1[C@@H](N(Cc2cc3ccccc3o2)C(=O)c2ccc(-c3ccccc3)cc2)c2cc(OCCCO)ccc2N1C(=O)c1ccc2ccccc2c1` (stereo not given in full), the composite z-score in experiment [1] is -0.0256; in experiment [2], -0.262; in [3], 0.0405; in experiment [4], -0.0863; in [5], 0.251; in [6], 0.0445. For the same compound, the composite z-score in experiment [7] was -0.341; in [9], 0.679; in experiment [10], -0.214. Further, the z-score in [8] was -3.52 (inactive).

As to `O=C1NC(=O)C2C1C=CC(C(O)c1ccco1)N2Nc1ccccn1` (stereo not given), the composite z-score in [1] was -0.156; in experiment [2], -0.156; in experiment [3] it was -0.0907; in [4] it was -0.0923; in [5] it was 0.076; in experiment [6] it was -0.0825. Further, the composite z-score amounted to 1.08 in experiment [7], 0.055 in experiment [9] and 0.154 in [10]. The z-score in experiment [8] is 1.41 (inactive).

In the case of `CCCNC(=O)[C@@H]1c2ccccc2C(=O)N(C(C)C)[C@H]1c1ccc(CO)cc1`, the composite z-score was 0.277 in experiment [1]; -0.638 in [2]; -0.112 in [3]; -0.303 in experiment [4]; -0.664 in experiment [5]; 1.23 in [6]. For the same compound, the composite z-score in experiment [7] is 1.2; in experiment [9], 0.103; in [10], -0.271. In addition, the z-score in [8] was -0.273 (inactive).

On to `O=C1O[C@@H](c2ccccc2)[C@@H](c2ccccc2)N2[C@@H](c3ccc(OCCO)cc3)[C@]3(C(=O)Nc4ccccc43)[C@@H](C(=O)O)[C@H]12`, for which the composite z-score in [1] is 0.161; in experiment [2], 0.144; in experiment [3], -0.0336; in [4], 1.02; in [5] it was 0.381; in experiment [6], 1.5. Also, the composite z-score in experiment [7] is 1.45; in experiment [9] it was 0.0284; in experiment [10], -0.407. Further, the z-score in [8] was -0.0089 (inactive).

With `CC(=O)NCCCC[C@@H]1NC(=O)[C@H]2C[C@@H](C(=O)NCCCC[N+](C)(C)C)[C@@H](c3cccc(OCCO)c3)N2C1=O`, the composite z-score in experiment [1] was -0.188; in experiment [2], 1.86; in [3] it was -0.0319; in experiment [4], 1.23; in experiment [5] it was 0.165; in experiment [6], 0.4. Further, the composite z-score in experiment [7] worked out at 1.14; in [9] it was 0.593; in [10], 0.24. Further, the z-score in [8] was 0.647 (inactive).

`CC(CO)N1C(=O)[C@@H]2[C@H]3C(=O)OCC=C[C@H]3OC23C=CCN(Cc2ccccc2)C(=O)[C@@H]13` (stereo not given in full): the composite z-score in experiment [1] was 0.0457; in [2], -0.31; in [3] it was -0.166; in [4], -0.166; in [5] it was -0.374; in [6], -0.622. The figures for the composite z-score in experiment [7], in experiment [9] and in experiment [10] were 0.307, -0.531 and 0.12, respectively. The z-score in [8] is -0.282 (inactive).

`C=CCNC(=O)[C@H]1[C@@H]2C(=O)O[C@@H](c3ccccc3)[C@@H](c3ccccc3)N2[C@@H](c2ccc(O)cc2)[C@]12C(=O)N(C(=O)OCCOC)c1ccccc12`: the composite z-score in [1] was -0.548; in experiment [2], 0.267; in experiment [3], 0.0407; in experiment [4] it was 1.16; in [5] it was 1.05; in experiment [6] it was 1.33. Besides, the composite z-score in experiment [7] is 1.29; in [9], 0.303; in experiment [10], -0.541. For the same compound, the z-score in [8] was -1.96 (inactive).

`COc1ccc([Si](C)(C)[C@@H]2[C@@H](CC(=O)N(CCO)Cc3ccccc3)O[C@]3(C(=O)N(c4ccccc4)c4ccccc43)[C@H]2C)cc1`: the composite z-score in experiment [1] is -0.337; in [2], 0.326; in [3], -0.0455; in [4] it was 0.276; in experiment [5] it was 0.212; in [6], 0.954. Further, the composite z-score in experiment [7] is 1; in [9], 0.593; in experiment [10], -0.0994. For the same compound, the z-score in [8] was -2.62 (inactive).

Take `CC(C)N1C(=O)c2ccccc2[C@@H](C(=O)NC2CC2)[C@@H]1c1ccc(CO)cc1`: the composite z-score in experiment [1] was -0.236; in [2], -0.184; in experiment [3], -0.0615; in experiment [4], 0.0389; in experiment [5] it was -0.425; in experiment [6], 0.933. Besides, the composite z-score was 1.3 in experiment [7], -0.593 in [9] and -0.189 in experiment [10]. The z-score in experiment [8] was 0.216 (inactive).

For the compound `O=C(CS)NCCCCCNC(=O)[C@@H]1C[C@@H]2C(=O)N3CCC[C@H]3C(=O)N2[C@@H]1c1cccc(OCCO)c1`, the composite z-score in [1] is 0.511; in experiment [2] it was 1.59; in experiment [3], -0.106; in experiment [4] it was 0.051; in [5] it was -0.377; in [6], 1.19. In addition, the composite z-score in experiment [7] is 1.43; in [9], -0.599; in [10], -0.166. In addition, the z-score in experiment [8] was 0.174 (inactive).

Regarding `CC(CO)N1C(=O)[C@@H]2[C@H]3C(=O)OCC=C[C@H]3OC23C=CCN(CCN2CCOCC2)C(=O)[C@@H]13` (stereo not given in full), the composite z-score in [1] is -0.979; in experiment [2], -0.0708; in [3], -0.203; in [4], -0.362; in [5] it was -0.256; in experiment [6], -0.718. Moreover, the composite z-score in experiment [7] is 0.284; in experiment [9] it was -0.0558; in experiment [10] it was -0.539. Besides, the z-score in [8] is 1.03 (inactive).

For `CC(C)C[C@@H]1NC(=O)[C@@H]2C[C@H](C(=O)NCCCCN(C)C)[C@H](c3cccc(OCCO)c3)N2C1=O`, the composite z-score in experiment [1] was 0.0116; in experiment [2], 1.47; in experiment [3], -0.143; in [4] it was -0.242; in experiment [5] it was -0.416; in experiment [6] it was 0.204. Further, the values for the composite z-score in experiment [7], in [9] and in [10] were 1.19, -0.612 and -0.192, respectively. For the same compound, the z-score in experiment [8] is 6.17 (inactive).

The values are drawn from PubChem BioAssay.
